Measurements reported in the supplement of paper PMC6992640.

Assays:
Experiment in all cases: cell viability of combination (% of vehicle); higher = less cytotoxic
Details in all cases: 1 µM; 72 h; partner dose: 10 nM
HCI01 = test system: HCI01 (cells of a triple-negative basal-like breast cancer xenograft)
Method: (§1)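 PDX cells were treated for 72 h with each drug at 1 µM plus afatinib (10 nM; 1 µM for WHIM30). Luciferase viability is expressed as percent of vehicle.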

UCD52 = test system: UCD52 (cells of a triple-negative basal-like breast cancer xenograft)
Method: as §1

WHIM2 = test system: WHIM2 (cells of a triple-negative basal-like breast cancer xenograft)
Method: as §1

| SMILES | cell viability of combination (HCI01) | cell viability of combination (UCD52) | cell viability of combination (WHIM2) |
| --- | --- | --- | --- |
| Oc1c(Cl)cc(Cl)c2cccnc12 [Chloroxine] + CN(C)C/C=C/C(=O)Nc1cc2c(Nc3ccc(F)c(Cl)c3)ncnc2cc1O[C@H]1CCOC1 [Afatinib] | 56.1 | 75.4 | 45.9 |
| CC(C)N=c1cc2n(-c3ccc(Cl)cc3)c3ccccc3nc-2cc1Nc1ccc(Cl)cc1 [Clofazimine] + CN(C)C/C=C/C(=O)Nc1cc2c(Nc3ccc(F)c(Cl)c3)ncnc2cc1O[C@H]1CCOC1 [Afatinib] | 45.8 | 69.6 | 38.9 |
| C#Cc1cccc(Nc2ncnc3cc(OCCOC)c(OCCOC)cc23)c1.Cl [Erlotinib Hydrochloride] + CN(C)C/C=C/C(=O)Nc1cc2c(Nc3ccc(F)c(Cl)c3)ncnc2cc1O[C@H]1CCOC1 [Afatinib] | 47.7 | 54.5 | 37.5 |
| Clc1ccc(COC(Cn2ccnc2)c2ccc(Cl)cc2Cl)cc1.O=[N+]([O-])O (configuration not stated) [Econazole nitrate] + CN(C)C/C=C/C(=O)Nc1cc2c(Nc3ccc(F)c(Cl)c3)ncnc2cc1O[C@H]1CCOC1 [Afatinib] | 55.8 | 62.2 | 55.8 |
| CC(C)(C)Cn1c(N)nc2ccc(-c3[nH]c(C(C)(C)C)nc3-c3ccc(F)cc3)nc21.CS(=O)(=O)O.CS(=O)(=O)O + CN(C)C/C=C/C(=O)Nc1cc2c(Nc3ccc(F)c(Cl)c3)ncnc2cc1O[C@H]1CCOC1 [Afatinib] | 35.9 | 30.3 | 35.4 |
| Clc1ccc(C(Cn2ccnc2)OCc2ccsc2Cl)c(Cl)c1 (configuration not stated) [Tioconazole] + CN(C)C/C=C/C(=O)Nc1cc2c(Nc3ccc(F)c(Cl)c3)ncnc2cc1O[C@H]1CCOC1 [Afatinib] | 65.4 | 81.8 | 47.5 |
| Cn1cnc2c(F)c(Nc3ccc(Br)cc3F)c(C(=O)NOCCO)cc21 + CN(C)C/C=C/C(=O)Nc1cc2c(Nc3ccc(F)c(Cl)c3)ncnc2cc1O[C@H]1CCOC1 [Afatinib] | 40.5 | 54 | 34.8 |
| COc1cc(Nc2ncc(F)c(Nc3ccc4c(n3)N(COP(=O)(O)O)C(=O)C(C)(C)O4)n2)cc(OC)c1OC [Fostamatinib (R788)] + CN(C)C/C=C/C(=O)Nc1cc2c(Nc3ccc(F)c(Cl)c3)ncnc2cc1O[C@H]1CCOC1 [Afatinib] | 64.2 | 74.9 | 41.3 |
| CC(C)Nc1cc(-c2c[nH]c(C(=O)NC(CO)c3cccc(Cl)c3)c2)c(Cl)cn1 (configuration not stated) + CN(C)C/C=C/C(=O)Nc1cc2c(Nc3ccc(F)c(Cl)c3)ncnc2cc1O[C@H]1CCOC1 [Afatinib] | 50.7 | 50.5 | 30.3 |
| CN1CCCC1CCOC(C)(c1ccccc1)c1ccc(Cl)cc1.O=C(O)C=CC(=O)O (configuration not stated) [Clemastine Fumarate] + CN(C)C/C=C/C(=O)Nc1cc2c(Nc3ccc(F)c(Cl)c3)ncnc2cc1O[C@H]1CCOC1 [Afatinib] | 54.6 | 65.2 | 54 |
| CC(O)C(=O)O.CCOc1ccc2nc3cc(N)ccc3c(N)c2c1.O [Ethacridine lactate monohydrate] + CN(C)C/C=C/C(=O)Nc1cc2c(Nc3ccc(F)c(Cl)c3)ncnc2cc1O[C@H]1CCOC1 [Afatinib] | 52.5 | 70.5 | 31.1 |
| Nc1ncn(C2OC(CO)C(O)C2O)c(=O)n1 (configuration not stated) [5-Azacytidine] + CN(C)C/C=C/C(=O)Nc1cc2c(Nc3ccc(F)c(Cl)c3)ncnc2cc1O[C@H]1CCOC1 [Afatinib] | 53.5 | 58.5 | 48.9 |
| CCCCCCCCc1ccc(CCC(N)(CO)CO)cc1.Cl [Fingolimod (FTY720)] + CN(C)C/C=C/C(=O)Nc1cc2c(Nc3ccc(F)c(Cl)c3)ncnc2cc1O[C@H]1CCOC1 [Afatinib] | 53.7 | 69.9 | 44.5 |
| CO[C@H]1C[C@@H]2CC[C@@H](C)[C@@](O)(O2)C(=O)C(=O)N2CCCC[C@H]2C(=O)O[C@H]([C@H](C)C[C@@H]2CC[C@@H](OC(=O)C(C)(CO)CO)[C@H](OC)C2)CC(=O)[C@H](C)/C=C(\C)[C@@H](O)[C@@H](OC)C(=O)[C@H](C)C[C@H](C)/C=C/C=C/C=C/1C [Temsirolimus] + CN(C)C/C=C/C(=O)Nc1cc2c(Nc3ccc(F)c(Cl)c3)ncnc2cc1O[C@H]1CCOC1 [Afatinib] | 45.9 | 40.4 | 44 |
| CNCCC(Oc1cccc2ccccc12)c1cccs1.Cl (configuration not stated) [Duloxetine HCl] + CN(C)C/C=C/C(=O)Nc1cc2c(Nc3ccc(F)c(Cl)c3)ncnc2cc1O[C@H]1CCOC1 [Afatinib] | 45.3 | – | 41.1 |
| O=C(c1ccc(F)c(F)c1Nc1ccc(I)cc1F)N1CC(O)(C2CCCCN2)C1 (configuration not stated) [Cobimetinib] + CN(C)C/C=C/C(=O)Nc1cc2c(Nc3ccc(F)c(Cl)c3)ncnc2cc1O[C@H]1CCOC1 [Afatinib] | 42.2 | – | 27 |
| CC(=O)C1(O)Cc2c(O)c3c(c(O)c2C(OC2CC(N)C(O)C(C)O2)C1)C(=O)c1ccccc1C3=O.Cl (configuration not stated) [Idarubicin HCl] + CN(C)C/C=C/C(=O)Nc1cc2c(Nc3ccc(F)c(Cl)c3)ncnc2cc1O[C@H]1CCOC1 [Afatinib] | 131 | – | 11.7 |
| COc1cc(Nc2c(C#N)cnc3cc(OCCCN4CCN(C)CC4)c(OC)cc23)c(Cl)cc1Cl [Bosutinib (SKI-606)] + CN(C)C/C=C/C(=O)Nc1cc2c(Nc3ccc(F)c(Cl)c3)ncnc2cc1O[C@H]1CCOC1 [Afatinib] | 40.3 | – | 38 |
| Cl.Nc1ccn(C2OC(CO)C(O)C2O)c(=O)n1 (configuration not stated) [Cytarabine hydrochloride] + CN(C)C/C=C/C(=O)Nc1cc2c(Nc3ccc(F)c(Cl)c3)ncnc2cc1O[C@H]1CCOC1 [Afatinib] | 46.6 | – | 40.3 |
